Consider twelve compounds from PubChem BioAssay.

Assay [1] in a line: inhibitors of TNFa-induced NFkB p65 translocation, primary screen, imaging, HUVEC, MLSMR starter and 10KST1 sets (AID 438;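 active means inhibition above 20% together with a positive visual image hit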;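 further: compound added about 3h40 before a 20 min TNFalpha stimulation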;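 on inhibition: signal is the nuclear over cytoplasmic p65 intensity ratio per well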). Conditions: HUVEC TNFa-induced p65 nuclear translocation; cell count: measured here: nuclei count (cytotoxicity indicator), at 2.08 µM; inhibition: at 2 µM, stronger effect = higher value, 0% TNFa-plus-vehicle, 100% no-TNFa wells.
A short description of assay [2]: reduction of polyQ htt aggregates in cells – imaging, exon1htt(103Q)mCFP cells, high-content imaging, primary screen (AID 483;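 active means visual image review flags a hit and inhibition of aggregation exceeds 20%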;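 further: compound exposure lasted 3 days before fixation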;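 on nuclei count: percent of the per-plate median nuclei count of sample wells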). Conditions: exon1htt(103Q)mCFP cell line, aggregate imaging, at 2 µM; inhibition of aggregation: stronger effect = higher value; nuclei count: measured here: cell count, toxicity.
A short description of assay [3]: endothelial E-selectin expression blockers – imaging, HUVEC, immunofluorescence, MLSMR starter and 10KST1 sets, primary screen (AID 487;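 active means visually confirmed hit in the image check and inhibition above 20%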;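 on inhibition: signal is fraction of cell area covered by stained E-selectin grains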;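 on nuclei count: 100% = median nuclei count of all wells on the same plate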). Conditions: HUVEC TNFalpha-induced E-selectin immunofluorescence imaging, at 2 µM; inhibition: stronger effect = higher value; nuclei count: measured here: cell number, toxicity.
Assay [4] concerns the target Voltage-gated potassium channel subunit beta-2 (Rattus norvegicus) (UniProt P62483). The experiment in a line: inhibitors of rat Kvbeta2 reductase activity – biochemical, NADPH fluorescence, primary screen (AID 622;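 active means fluorescence slope higher than the sample average by over 3 SD, cut at about -0.22 in these data, passing the limit was not always enough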;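 further: slope of raw intensity against log time taken from 70 to 1610 s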). Particulars: recombinant KvBeta, 4-cyanobenzaldehyde reduction, at 10 µM, stronger effect = higher value.
The target is the same in assay [5]. Description: enhancers of rat Kvbeta2 NADPH turnover – biochemical, NADPH fluorescence, primary screen (AID 623;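 active means NADPH fluorescence slope more negative than the mean of all samples by about 3 SD, 99.7% confidence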;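 further: fluorescence intensity change per second fitted from 20 to 320 s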). Particulars: Recombinant KvBeta, NADPH fluorescence decrease slope, 10 min; at 10 µM; stronger effect = lower value.
Assay [6] deals with Alpha-2C adrenergic receptor (Homo sapiens) (UniProt P18825). The experiment in a line: compounds altering alpha2C-coupled GIRK flux – cell-based, HEK293 alpha2C/GIRK1/2, thallium flux, primary screen (AID 624;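 active means fluorescence slope after compound addition differing from the mean of all screened samples at 99.7% confidence, in either direction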;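 further: slope of fluorescence ratio to pre-addition baseline per second over 15 to 24 s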). Particulars: thallium flux BTC fluorescence, at 10 µM, actives lie on both sides.
Assay [7] can be described thus: blockers of RIG-like receptor reporter activation – cell-based, Sendai virus stimulus, luciferase, 10K MLSCN set, TLR/RLR signaling modifier project, primary screen (AID 602276).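 Further: firefly luciferase from ISG56 promoter only with Renilla not read in this screen; 0% = Sendai virus plus DMSO and 100% = medium plus DMSO without virus.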 Particulars: HEK293 RL24 IRF3 luciferase reporter, at 10 µM, stronger effect = higher value. For orientation: A reporter such as luciferase makes a cellular process visible.
Assay [8] in a line: TLR3 IRF3 reporter activation blockers – cell-based, poly I:C stimulus, luciferase, 10K MLSCN set, primary screen (AID 602277;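 active means inhibition of the reporter signal at or above 50%; inactive means inhibition below 50%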). Conditions: HEK293-TLR3 RL24 IRF3 luciferase reporter, at 10 µM, stronger effect = higher value.

Active and inactive are the calls of the source.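 How the source made its calls, unless noted: active means inhibition at or above 50% at 10 µM; inactive means inhibition below 50%.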

Sequence of Voltage-gated potassium channel subunit beta-2 (Rattus norvegicus) (P62483 whole entry, looked up): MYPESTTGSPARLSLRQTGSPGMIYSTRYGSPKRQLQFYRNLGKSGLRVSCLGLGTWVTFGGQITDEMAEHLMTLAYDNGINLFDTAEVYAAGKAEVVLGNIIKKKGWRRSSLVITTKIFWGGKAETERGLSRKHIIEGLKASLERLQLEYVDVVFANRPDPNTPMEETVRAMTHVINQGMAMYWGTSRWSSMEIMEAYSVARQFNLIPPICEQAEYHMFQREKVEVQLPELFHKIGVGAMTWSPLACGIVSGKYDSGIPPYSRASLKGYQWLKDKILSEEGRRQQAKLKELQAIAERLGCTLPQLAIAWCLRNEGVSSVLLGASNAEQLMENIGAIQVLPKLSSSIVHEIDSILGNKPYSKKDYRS
Sequence of Alpha-2C adrenergic receptor (Homo sapiens) (P18825 whole entry, looked up): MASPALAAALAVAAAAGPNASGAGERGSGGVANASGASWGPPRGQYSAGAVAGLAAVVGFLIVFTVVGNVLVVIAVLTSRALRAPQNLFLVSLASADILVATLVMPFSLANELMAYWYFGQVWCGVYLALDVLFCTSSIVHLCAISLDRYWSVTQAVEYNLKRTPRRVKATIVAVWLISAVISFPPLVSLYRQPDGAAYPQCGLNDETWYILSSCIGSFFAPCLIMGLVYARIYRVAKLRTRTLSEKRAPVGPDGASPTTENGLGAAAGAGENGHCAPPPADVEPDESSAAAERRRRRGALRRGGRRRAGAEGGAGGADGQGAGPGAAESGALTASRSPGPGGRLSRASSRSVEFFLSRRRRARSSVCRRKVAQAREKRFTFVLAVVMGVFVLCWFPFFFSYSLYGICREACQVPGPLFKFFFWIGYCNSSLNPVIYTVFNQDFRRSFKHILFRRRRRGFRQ

As a reminder, the inhibition is the relative decrease from the control value, in per cent. As to `CCC(=O)Nc1ccc(NC(=O)c2cccc(OC)c2)nc1`, in assay [1], the cell count was found to be 742. Moreover, the inhibition in assay [1] was -7.5% (inactive); in assay [3], -92.8% (inactive); in assay [7] it was -60.4% (inactive); in assay [8], -106% (inactive). For the same compound, in assay [2], the inhibition of aggregation was -5.7% (inactive). For the same compound, the nuclei count is 105% in assay [2] and 160% in assay [3]. In addition, in assay [4], the fluorescence slope was -0.465 (inactive). For the same compound, the NADPH fluorescence slope in assay [5] is 1.2e-05 (inactive). Further, the slope in assay [6] is 0.00556 (inactive).

As to `CCn1c(C)c(CCC(=O)O)c(=O)n2nc(-c3ccccc3OC)cc12`, the cell count in assay [1] turned out to be 400. In addition, the inhibition was 7.4% (inactive) in assay [1], -121% (inactive) in assay [3], -9.14% (inactive) in assay [7] and 2.68% (inactive) in assay [8]. In addition, the inhibition of aggregation in assay [2] was 0% (inactive). Also, the nuclei count in assay [2] is 103%; in assay [3], 108%. The fluorescence slope in assay [4] was -0.548 (inactive). In assay [5], the NADPH fluorescence slope is -1.2e-05 (inactive). The slope in assay [6] was 0.00427 (inactive).

Consider `CCc1nnc2n1N=C(c1ccc(-c3ccc(Cl)cc3Cl)o1)CS2`, for which the cell count in assay [1] turned out to be 480. In addition, the inhibition is 3.3% (inactive) in assay [1], -6.7% (inactive) in assay [3], 6.74% (inactive) in assay [7] and 10.2% (inactive) in assay [8]. In addition, the inhibition of aggregation in assay [2] was -48.4% (inactive). The values for the nuclei count in assay [2] and in assay [3] were 102% and 105%, respectively. Moreover, in assay [4], the fluorescence slope was -0.607 (inactive). In assay [5], the NADPH fluorescence slope was 1.7e-05 (inactive). For the same compound, the slope in assay [6] was 0.00636 (inactive).

Regarding `CCN1C(=O)CC(C(=O)Nc2ccc(F)cc2)SC1=Nc1ccc2c(c1)OCO2` (configuration not stated), the cell count in assay [1] came out at 551. The inhibition in assay [1] was -28.9% (inactive); in assay [3], 1.8% (inactive); in assay [7], 18.1% (inactive); in assay [8] it was 21.5% (inactive). Moreover, in assay [2], the inhibition of aggregation was 1.1% (inactive). The figures for the nuclei count in assay [2] and in assay [3] were 110% and 124%, respectively. The fluorescence slope in assay [4] is -0.504 (inactive). Also, in assay [5], the NADPH fluorescence slope is -3.2e-05 (inactive). Also, the slope in assay [6] was 0.00494 (inactive).

As for `O=C1c2ccccc2C(=O)N1CCCCN1CCN(CCCCN2C(=O)c3ccccc3C2=O)CC1`, in assay [1], the cell count was found to be 401. Also, the inhibition is -3.5% (inactive) in assay [1], -22.5% (inactive) in assay [3], 14.1% (inactive) in assay [7] and 10.6% (inactive) in assay [8]. Further, the inhibition of aggregation in assay [2] is 17.2% (inactive). Besides, the nuclei count in assay [2] is 2.4%; in assay [3] it was 86.8%. For the same compound, the fluorescence slope in assay [4] is -0.408 (inactive). In addition, the NADPH fluorescence slope in assay [5] was -3.8e-05 (inactive). Also, the slope in assay [6] was 0.00409 (inactive).

As for `N#Cc1cc2ccc(N3CCOCC3)cc2cc1C#N`, the cell count in assay [1] was 421. The inhibition in assay [1] was -6.5% (inactive); in assay [3], -341% (inactive); in assay [7], 7.25% (inactive); in assay [8], 26.1% (inactive). For the same compound, the inhibition of aggregation in assay [2] was 9.5% (inactive). The nuclei count in assay [2] was found to be 76.5%; in assay [3], 103%. Also, in assay [4], the fluorescence slope was -0.0128 (active). The NADPH fluorescence slope in assay [5] was 1.2e-05 (inactive). The slope in assay [6] was 0.00303 (inactive).

In the case of `COc1ccc(-c2nc(C(N)=O)c3[nH]c(=O)n(-c4cccc(Cl)c4)c3n2)cc1OC`, the cell count in assay [1] stood at 743. In addition, the inhibition in assay [1] is -1% (inactive); in assay [3], -63.8% (inactive); in assay [7] it was 3.83% (inactive); in assay [8], 6.23% (inactive). For the same compound, the inhibition of aggregation in assay [2] was 7.2% (inactive). Further, the nuclei count in assay [2] was determined as 100%; in assay [3], 114%. In addition, in assay [4], the fluorescence slope was -0.521 (inactive). Also, the NADPH fluorescence slope in assay [5] was -3e-05 (inactive). Further, in assay [6], the slope was 0.00698 (inactive).

As to `CCCCn1c(SCC(=O)N2CC(=O)Nc3ccccc32)nnc1-c1ccoc1C`, the cell count in assay [1] was determined as 494. For the same compound, the inhibition in assay [1] was -7.7% (inactive); in assay [3] it was -146% (inactive); in assay [7] it was 13.2% (inactive); in assay [8], 19.3% (inactive). For the same compound, the inhibition of aggregation in assay [2] is 15.6% (inactive). In addition, the nuclei count in assay [2] worked out at 114%; in assay [3], 174%. Further, the fluorescence slope in assay [4] is -0.534 (inactive). The NADPH fluorescence slope in assay [5] is -3.6e-05 (inactive). Also, in assay [6], the slope was 0.00478 (inactive).

Regarding `Cc1ccc2[nH]c(=O)c3cc(C(=O)NCCN4CCN(C)CC4)sc3c2c1`, the cell count in assay [1] amounted to 526. The inhibition in assay [1] is -0.5% (inactive); in assay [3], -14.1% (inactive); in assay [7], 10.4% (inactive); in assay [8] it was 90.4% (active). The inhibition of aggregation in assay [2] is 2.4% (inactive). Further, the nuclei count in assay [2] is 60%; in assay [3], 116%. The fluorescence slope in assay [4] was -0.229 (active). Moreover, the NADPH fluorescence slope in assay [5] is -4.2e-06 (inactive). In addition, the slope in assay [6] was 0.00573 (inactive).

In the case of `O=C(OCC(=O)N1CCc2ccccc21)C1=COCCO1`, in assay [1], the cell count was determined as 341. For the same compound, the inhibition in assay [1] is -3.1% (inactive); in assay [3], -37% (inactive); in assay [7] it was -12.3% (inactive); in assay [8], -46.6% (inactive). In addition, the inhibition of aggregation in assay [2] was 8.9% (inactive). The nuclei count in assay [2] was determined as 86.5%; in assay [3] it was 113%. The fluorescence slope in assay [4] was -0.633 (inactive). Further, the NADPH fluorescence slope in assay [5] was -7.8e-06 (inactive). In assay [6], the slope was 0.00715 (inactive).

`Cc1ccc(N2C(=O)c3ccccc3C2Nc2cccnc2)nc1` (configuration not stated): the cell count in assay [1] came out at 513. In addition, the inhibition in assay [1] is -7.7% (inactive); in assay [3], -91.7% (inactive); in assay [7], -2.85% (inactive); in assay [8], 4.9% (inactive). Also, the inhibition of aggregation in assay [2] is 2.4% (inactive). Moreover, the nuclei count in assay [2] was determined as 92.8%; in assay [3] it was 138%. Also, in assay [4], the fluorescence slope is -0.585 (inactive). In addition, the NADPH fluorescence slope in assay [5] was 2e-05 (inactive). The slope in assay [6] was 0.0064 (inactive).

Take `Cn1c(SCC(=O)Nc2cccc3ccccc23)nc(O)cc1=O`: the cell count in assay [1] is 548. Further, the inhibition in assay [1] is -0.9% (inactive); in assay [3] it was 17.2% (inactive); in assay [7], 11.6% (inactive); in assay [8], 15.1% (inactive). Moreover, the inhibition of aggregation in assay [2] is -2.1% (inactive). Besides, the nuclei count was 113% in assay [2] and 120% in assay [3]. In assay [4], the fluorescence slope is -0.42 (inactive). In assay [5], the NADPH fluorescence slope is -4.6e-05 (inactive). In assay [6], the slope was 0.00441 (inactive).
